Measured values taken from PubChem BioAssay AID1970 (National Center for Advancing Translational Sciences (NCATS), 2009).
Results filed as inconclusive are left out. Activity calls are given as the source filed them. The call rests on the fitted dose curve; in most records, active means well fitted inhibition curve with a large enough effect; inconclusive means small, poorly fitted or top-dose-only effect; inactive means flat fitted curve, though single readings scatter.

Target: Dual specificity protein kinase CLK4 (Homo sapiens) (UniProt Q9HAZ1)
Sequence (Q9HAZ1 whole entry, looked up): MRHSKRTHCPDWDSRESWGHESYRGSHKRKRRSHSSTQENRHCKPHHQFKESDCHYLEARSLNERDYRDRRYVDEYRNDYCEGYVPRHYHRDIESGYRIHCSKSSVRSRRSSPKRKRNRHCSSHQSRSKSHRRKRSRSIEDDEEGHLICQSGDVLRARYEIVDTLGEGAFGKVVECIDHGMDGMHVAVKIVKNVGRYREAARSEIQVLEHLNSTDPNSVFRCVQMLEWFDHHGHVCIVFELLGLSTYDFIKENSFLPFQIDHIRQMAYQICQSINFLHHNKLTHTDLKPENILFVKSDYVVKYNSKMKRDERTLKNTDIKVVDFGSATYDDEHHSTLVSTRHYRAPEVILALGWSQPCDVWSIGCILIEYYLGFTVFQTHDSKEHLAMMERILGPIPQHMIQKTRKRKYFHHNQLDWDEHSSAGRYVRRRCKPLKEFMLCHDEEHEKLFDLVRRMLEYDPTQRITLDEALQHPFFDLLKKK
Assay: Confirmation Assay for Inhibitors of CDC-like Kinase 4 (Kinase-Glo Assay)
Conditions: recombinant Clk4, Kinase-Glo ATP depletion luminescence; series mostly up to 47.7 µM
Procedure: NIH Molecular Libraries Probe Production Centers Network [MLPCN] NIH Chemical Genomics Center [NCGC] MLPCN Grant: 1R03MH084827-01 Assay Submitter (PI): Tom Misteli NCGC Assay Overview: Clk4 (Invitrogen, cat# PV3839) was assayed using ATP and the RS repeat peptide (AnaSpec cat # 61722) as substrates. Following the Clk4 reaction, the remaining ATP levels were detected using Promega Kinase-Glo technology wherein the remaining ATP from the kinase reaction is detected using Ultra-Glo luciferase and D-luciferin which generates a bioluminescence signal from the ATP.
NCGC Assay Protocol Summary: Two uL/well of substrate-buffer solution (100 uM RS peptide, 1 uM ATP, 25 mM Tris pH7.5, 10 mM MgCl2, 0.5 mM EGTA, 2.5 mM DTT, 0.01% Triton X-100 final concentration) was dispensed into 1536-well, assay plates (Greiner, solid white medium-binding plates) with Aurora Discovery BioRAPTR Flying Reagent Dispenser (FRD; Beckton-Dickenson). Using a Kalypsys pin tool equipped with a 1536-pin tool, 23 nL of compound solution was transferred to the assay plate. One uL/ well Clk4-buffer solution (25 nM Clk4, 25 mM Tris pH 7.5, 10 mM MgCl2, 0.5 mM EGTA, 2.5 mM DTT, 0.01% Triton X-100, final concentrations) was then added using the FRD yielding a total kinase reaction volume of 3 uL/ well. After 4.5 hours of room temperature incubation, 3 uL Kinase-Glo reagent was added for a final assay volume of 6 uL/ well. Luminescence was detected with the ViewLux plate reader (Perkin Elmer, Waltham, MA) after 5 min incubation using a 5 second exposure time and 2x binning.

Row | Compound | Potency
1 | c1nc(NCc2ccc3c(c2)OCO3)c2cc(-c3ccc4c(c3)OCCO4)ccc2n1 | 2240 nM (active)
2 | c1cncc(CNc2ncnc3ccc(-c4ccoc4)cc23)c1 | 631 nM (active)
3 | c1csc(CNc2ncnc3ccc(-c4ccc5c(c4)OCO5)cc23)c1 | 45.8 nM (active)
4 | c1nc(NCCc2cnc[nH]2)c2cc(-c3ccoc3)ccc2n1 | 412 nM (active)
5 | c1cncc(CNc2ncnc3ccc(-c4ccco4)cc23)c1 | 6310 nM (active)
6 | Cc1csc(CNc2ncnc3ccc(-c4ccco4)cc23)c1 | inactive
7 | CC(C)(C)CNc1ncnc2ccc(-c3ccc4c(c3)OCO4)cc12 | 32.4 nM (active)
8 | Cc1cccc(CNc2ncnc3ccc(-c4ccc5c(ccn5C)c4)cc23)c1 | 39800 nM (active)
9 | CCOC(=O)c1ccoc1-c1ccc2ncnc(NCc3ccc(C)o3)c2c1 | 5820 nM (active)
10 | c1c[nH]c(CNc2ncnc3ccc(-c4ccoc4)cc23)n1 | 2920 nM (active)
11 | Cc1ccc(CNc2ncnc3ccc(-c4ccoc4)cc23)o1 | 519 nM (active)
12 | Cc1cc(CNc2ncnc3ccc(-c4ccc5c(c4)OCO5)cc23)c(C)o1 | 119 nM (active)
13 | Cc1cccc(CNc2ncnc3ccc(-c4ccccc4Cl)cc23)c1 | 12600 nM (active)
14 | Cc1nc(C)c(-c2ccc3ncnc(NCc4ncc[nH]4)c3c2)s1 | 1840 nM (active)
15 | Cc1csc(CNc2ncnc3ccc(-c4cccnc4)cc23)c1 | 4470 nM (active)
16 | Cc1cccc(-c2ccc3ncnc(NCc4cccs4)c3c2)c1 | 7080 nM (active)
17 | CN(C)CCNc1ncnc2ccc(-c3ccc4c(c3)OCO4)cc12 | 463 nM (active)
18 | OCc1ccc(-c2ccc3ncnc(NCCc4cnc[nH]4)c3c2)o1 | 733 nM (active)
19 | COc1cccc(-c2ccc3ncnc(NCc4ccc5c(c4)OCO5)c3c2)c1 | 1410 nM (active)
20 | CCn1cnc(CCN(C)c2ncnc3ccc(-c4ccc5c(c4)OCO5)cc23)c1 | 1300 nM (active)

Row | Compound | Potency
21 | CN(Cc1nccs1)c1ncnc2ccc(-c3ccc4c(c3)OCO4)cc12 | 37.7 nM (active)
22 | Clc1ccccc1-c1ccc2ncnc(NCc3cccnc3)c2c1 | 10000 nM (active)
23 | Cc1cccc(CNc2ncnc3ccc(-c4cccc(Cl)c4)cc23)c1 | 14100 nM (active)
24 | COc1cccc(-c2ccc3ncnc(NCc4cccs4)c3c2)c1 | 519 nM (active)
25 | CCCN(Cc1cccs1)c1ncnc2ccc(-c3ccc4c(c3)OCO4)cc12 | 116 nM (active)
26 | Cc1cccc(CNc2ncnc3ccc(-c4ccoc4)cc23)c1 | 199 nM (active)
27 | O=C(O)c1ccc(-c2ccc3ncnc(NCCc4cnc[nH]4)c3c2)o1 | 923 nM (active)
28 | Cc1occc1-c1ccc2ncnc(NCCc3cnc[nH]3)c2c1 | 519 nM (active)
29 | c1csc(CNc2ncnc3ccc(-c4ccc5c(c4)OCCO5)cc23)c1 | 112 nM (active)
30 | CCOC(=O)c1ccc(-c2ccc3ncnc(NCc4ncc[nH]4)c3c2)o1 | 582 nM (active)
31 | Cc1csc(CNc2ncnc3ccc(-c4ccc5c(c4)OCO5)cc23)c1 | 141 nM (active)
32 | Cc1csc(CNc2ncnc3ccc(-c4ccoc4)cc23)c1 | 355 nM (active)
33 | Cc1cccc(CNc2ncnc3ccc(-c4cccc(C)c4)cc23)c1 | 8910 nM (active)
34 | Cc1nc(CNc2ncnc3ccc(-c4sc(C)nc4C)cc23)cs1 | 1640 nM (active)
35 | Fc1cccc(CNc2ncnc3ccc(-c4cccnc4)cc23)c1 | 3980 nM (active)
36 | c1c[nH]c(CNc2ncnc3ccc(-c4ccc5c(c4)OCO5)cc23)n1 | 94.7 nM (active)
37 | COc1cccc(-c2ccc3ncnc(NCc4cc(C)cs4)c3c2)c1 | 794 nM (active)
38 | Cc1csc(CNc2ncnc3ccc(-c4ccc5c(c4)OCCO5)cc23)c1 | 447 nM (active)
39 | c1nc(NCc2ccc3c(c2)OCO3)c2cc(-c3ccoc3)ccc2n1 | 631 nM (active)
40 | Cc1csc(CNc2ncnc3ccc(-c4cccc(Cl)c4)cc23)c1 | 7940 nM (active)
